# A selection: hits, their analogues and other compounds. The true share with any hit is near 7.4%.
# HEK cytotox: Cytotoxic Profiling in HEK 293 Cell Line of Diverse Libraries Using Quantitative High-Throughput Screening | HEK 293 viability, ATP luminescence (CellTiter-Glo), 48-72 h | Potency, µM (top dose mostly 115 µM), for inactives: top-dose activity change, negative = cytotoxicity, usual class: inhibitors | hit rate 6.6% among 94,000; also: nearly all actives have a fitted effect of over 60% in size
#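 Pintool-delivered compounds were incubated with HEK 293 cells (250 cells/well) at 37 degree Celsius for 48 or 72 hr. ATP-dependent luminescence (CellTiter-Glo) then reported remaining viable cells.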
# FLuc inh: Firefly luciferase inhibition profiling of diverse chemical library using quantitative high-throughput screening; purified P. pyralis luciferase, luminescence, biochemical; Potency, µM (highest dose often 115 µM), hits mostly inhibitors; hit rate 2.5% among 76,000; AID 1347043, 2019; also: nearly all actives have a fitted effect of over 65% in size
# Target sequence (P08659 whole entry, looked up): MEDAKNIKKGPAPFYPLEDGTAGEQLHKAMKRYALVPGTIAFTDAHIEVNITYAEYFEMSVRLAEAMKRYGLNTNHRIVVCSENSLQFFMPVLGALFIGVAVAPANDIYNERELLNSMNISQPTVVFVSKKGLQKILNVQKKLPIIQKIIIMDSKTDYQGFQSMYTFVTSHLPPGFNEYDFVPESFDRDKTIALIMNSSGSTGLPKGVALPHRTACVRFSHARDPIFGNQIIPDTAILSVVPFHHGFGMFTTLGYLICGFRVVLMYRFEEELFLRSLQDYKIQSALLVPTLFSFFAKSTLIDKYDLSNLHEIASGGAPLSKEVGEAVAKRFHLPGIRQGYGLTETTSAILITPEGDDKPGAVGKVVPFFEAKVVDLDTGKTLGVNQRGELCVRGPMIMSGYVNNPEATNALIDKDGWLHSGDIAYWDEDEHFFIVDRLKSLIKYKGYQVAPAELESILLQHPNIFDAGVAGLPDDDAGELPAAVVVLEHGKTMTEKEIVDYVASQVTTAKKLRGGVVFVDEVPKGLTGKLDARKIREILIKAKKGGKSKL
#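 Luminescence read by CCD imaging after purified firefly luciferase (10nM final) was added to substrate buffer holding 10uM D-luciferin and 10uM ATP, pH 7.5, pre-dosed with compound.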
# hNpr1 antagonist: Natriuretic polypeptide receptor (hNpr1) antagonism - Primary qHTS; Atrial natriuretic peptide receptor 1 (Homo sapiens), P16066; HEK293 hNpr1 GloSensor cGMP, ANP-stimulated luminescence; Potency, µM (doses to about 46.3 µM), without a hit: at the top dose activity change, negative = inhibition, hits mostly inhibitors; hit rate 1.6% among 76,000; AID 1347048, 2019; calls by dose curve; also: nearly all actives have a fitted effect of over 60% in size
#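 HEK293 cells stably expressing human Npr1 and cGMP GloSensor pGS-40F, loaded 2 h with 2% GloSensor reagent, given compound 30 min at room temperature. Luminescence read before and 20 min after 0.1 nM hNppA.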
# HEK293 viab: GF-AFC viability counterscreen for inhibitors of alpha-synuclein gene (SNCA) expression; HEK-293-SNCA-luc viability, GF-AFC fluorescence, 24 h; Potency, µM (titrated, usually from 57.1 µM), inactives show at the highest dose activity change, negative = cytotoxicity, actives largely listed as cytotoxic; hit rate 0.12% among 150,000;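 also: 0% = DMSO-treated cells and -100% = medium-only wells without cells; nearly all actives have a fitted effect of over 30% in size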
#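 HEK-293-SNCA-luc cells (1500/well) plated 24 h, then exposed 24 h to a dilution series; GF-AFC added 30 min at 37C, fluorescence 405/540 nm; normalised to medium-only and DMSO wells, Hill fit.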
# SNCA expr inh: Primary qHTS assay for inhibitors of alpha-synuclein gene (SNCA) expression; HEK-293 SNCA-luciferase knock-in, luminescence, 24 h; Potency, µM (doses to about 57.2 µM), without a hit: at the top dose activity change, negative = inhibition, usual class: inhibitors; hit rate 0.17% among 140,000;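 also: plate controls were DMSO cells for no effect and cell-free wells for full effect; nearly all actives have a fitted effect of over 45% in size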
# NIH3T3 tox: Cytotoxic Profiling in NIH 3T3 Cell Line of Diverse Libraries Using Quantitative High-Throughput Screening; AID 1345082, 2018; Potency, µM (series often up to 96.7 µM), without a hit: at the highest dose activity change, negative = cytotoxicity, usual class: inhibitors; hit rate 4.3% among 94,000; NIH 3T3 viability, CellTiter-Glo ATP luminescence, 48-72 h; also: nearly all actives have a fitted effect of over 55% in size
#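 Cytotoxicity is measured as loss of cellular ATP: NIH 3T3 cells (400/well) are exposed to compound for 48 or 72 hr at 37 °C, then CellTiter-Glo luminescence is imaged after 10 min at room temperature.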
# Starred values were filed as active, the others as inactive; i = inactive; ? = inconclusive; · = no result shown; [ ] = remark or other dose. Unless noted, calls follow the shape of the dose curve; as a rule, active = well fitted curve in the direction sought with a large enough effect; inconclusive = small, poorly fitted or top-dose-only effect, or another doubt; inactive = no such curve, though single readings can be large; an effect the other way counts as inactive or inconclusive. Unless noted, % is scaled to controls: 0 for no effect and ±100 for the full control effect; potency is read from the fitted curve at half-maximal effect.
SMILES,HEK cytotox,FLuc inh,hNpr1 antagonist,HEK293 viab,SNCA expr inh,NIH3T3 tox
CC(C)NC(=O)C1CCCN(c2nccc(Nc3ccccc3F)n2)C1 (stereo not given),?,·,·,-10%[12.5 µM],?,?
COC(=O)[C@@H]1Cc2c([nH]c3ccccc23)[C@H]2C[C@@H](NCCCn3ccnc3)C[C@@H](c3cccc(Cl)c3)N21,28µM*,i,-12%,-3%,2%,18µM*
C[S+](=O)([O-])Nc1cccc(Nc2cnc3ccc(-c4ccc(F)cc4)nn23)c1,79µM*,?,-21%[70.6 µM],-6%[87.6 µM],6%[87.6 µM],?
CN(C)C(=O)N1CCCC(C(=O)N2CCC(c3ccccc3)CC2)C1 (stereo not given),-9%,·,·,6%,8%,-7%
COC(=O)NC1CCN(c2nccc(Nc3ccccc3OC)n2)CC1,50µM*,·,·,-7%,18%,?
CCn1cc(-c2ccc(C)cc2)cc1C(=O)N1CCCN(C)CC1,79µM*,i,-10%,-9%,-20%,?
O=C(Cc1cccnc1)N1CCCC(CN2CCCC2)CC1 (stereo not given),i,·,·,-9%,-27%,i
CCCN(C)c1nccnc1OC1CCN(C(=O)c2ccc(F)cc2)C1 (stereo not given),?,35µM*,-11%,-11%,203%,-13%
Cn1nc(C2CCN(C(=O)c3ccc(F)cc3)CC2)n(Cc2ccccc2)c1=O,-21%,·,·,-12%,22%,?
Cc1ccc(C(=O)NCCn2cccc2-c2nc(-c3ccc4c(c3)OCO4)no2)cc1C,?,11µM*,-23%,-22%,67%,?
O=C(COc1ccccc1)N1CCNc2cnc(Nc3cccc(F)c3)nc2C1,?,i,-8%[70.6 µM],-13%[87.6 µM],8%[87.6 µM],?
Cc1ccc(C2Cn3nnc(-c4nc(-c5cccnc5)no4)c3CO2)c(C)c1 (stereo not given),?,i,-6%,-15%,-15%,16µM*
COc1ccc(-n2cc(CN3CCC(O)CC3)c(-c3cccc(F)c3)n2)cc1,?,40µM*,-1%,-11%,54%,79µM*
COc1ccccc1-c1cc(C(=O)NCc2ccccc2F)nn2cnnc12,?,·,·,-6%,12%,?
CCc1nn(-c2ccc(OC)cc2)c(Oc2ccccc2F)c1CCC(=O)N(CC)CC,?,i,-16%,?,56%,45µM*
O=C1COc2ccc(Nc3cccc(F)c3)nc2CN1CCOc1ccccc1,89µM*,i,?,-10%[87.6 µM],-26%[87.6 µM],89µM*
COCCn1ccc2c(C3=CCOCC3)nc(-c3cccc(N[S+](C)(=O)[O-])c3)cc21,?,i,-3%[70.6 µM],11%[87.6 µM],2%[87.6 µM],35µM*
CC(C)NC(=O)N1CCN2C(=O)c3cc(-c4ccc5c(c4)OCO5)ccc3NC(=O)[C@H]2C1,?,i,-4%,-2%,-23%,-7%
CCC(NCc1c(C(=O)N2CCCCCC2)nc2cc(C)ccn12)c1ccc(C)cc1 (stereo not given),18µM*,i,-7%,-18%,11%,45µM*
Cc1ccccc1C(=O)N(C)C1CCCc2ccccc21 (stereo not given),89µM*,i,4%[70.6 µM],0%[87.6 µM],-4%[87.6 µM],?
Cc1ccc(C2Cn3nnc(C(=O)N4CCC(C(=O)NCc5cc(F)ccc5F)CC4)c3CO2)cc1 (stereo not given),-21%,35µM*,-2%,1%,55%,-13%
CC1CCC2(CC1)NC(=O)N(CC(=O)Nc1ccc(C(C)C)cc1)C2=O (stereo not given),28µM*,i,4%,-11%,-10%,?
CC(C)CC(=O)NC1CCN(c2cn[nH]c(=O)c2)CC1,-13%,i,0%,?,30%,-4%
Cc1ccc(-n2nc(C)c([C@@H]3C=C[C@@H](NCc4ccc(N(C)C)cc4)C3)c2C)cc1Cl,8.9µM*,25µM*,?,?,?,7.9µM*
COc1ccc(F)cc1Nc1cnc2ccc(N(C)C)nn12,100µM*,i,1%[70.6 µM],7%[87.6 µM],-22%[87.6 µM],?
SMILES,HEK cytotox,FLuc inh,hNpr1 antagonist,HEK293 viab,SNCA expr inh,NIH3T3 tox
O=C(NCCc1ccccc1)C1CCN(c2ccnc3ccnn23)CC1,?,·,·,-15%[87.6 µM],2%[87.6 µM],?
Cc1ccc(Cc2ccccc2C(=O)N2CCOC(C(F)(F)F)C2)cc1 (stereo not given),?,i,-11%,1%,-9%,-28%
CN(c1cc(=O)c2ccnc(-c3cncnc3)c2o1)C1CCOCC1,i,i,1%[70.6 µM],5%[87.6 µM],-19%[87.6 µM],79µM*
COc1cccc(CCNC(=O)c2c(C)nc3cnccn23)c1,-26%[172 µM],·,·,·,·,?
COc1cccc(CN2CCC3(CC2)NCCc2c3[nH]c3ccc(OC)cc23)c1,?,i,0%,6%[12.5 µM],?,?
O=C(NC1CCCC1)N1CC(Oc2ccc(-c3nc(-c4ccccc4)no3)cc2)C1,?,?,0.32µM*,-5%,19%,-21%
COCCN[C@@H]1C[C@@H]2c3[nH]c4ccccc4c3C[C@@H](C(=O)OC)N2[C@H](c2ccc(C(F)(F)F)cc2)C1,35µM*,i,-2%,-1%,-5%,45µM*
O=c1cc(N2CCOCC2)oc2c(Nc3ccccc3)nccc12,-14%[172 µM],i,2%[70.6 µM],5%[87.6 µM],21%[87.6 µM],40µM*
O=C(c1ccco1)N1CCCn2cc(-c3ccccc3F)nc21,-16%,i,-8%,2%,6%,-13%
CN(c1cc(=O)c2ccnc(-c3cccc(CO)c3)c2o1)C1CCOCC1,-9%[172 µM],i,1%[70.6 µM],3%[87.6 µM],25%[87.6 µM],25µM*
C/C=C(/C)C(=O)OC1C=C2C3C(C)C(C)C(OC(=O)C(C)C(C)O)CC3(C)CCC2(C)C2(C)CC(OC(C)=O)C3C(C)(C)C(O)C(=O)CC3(C)C12 (stereo not given),·,·,·,-2%[23.9 µM],·,·
CC(C)c1ccc(CC(=O)N2CCCc3ncc(C(=O)Nc4ccc5[nH]ccc5c4)cc32)cc1,35µM*,i,-6%,?,-7%,?
C=CCO[C@@H]1CCN2C(=O)c3cc(-c4cccc(C(F)(F)F)c4)ccc3NC(=O)[C@H]12,71µM*,i,-1%[70.6 µM],-16%[87.6 µM],-24%[87.6 µM],?
CC(=O)NC1CCN(c2nccc(Nc3ccc(C)cc3)n2)CC1,?,·,·,4%[87.6 µM],2%[87.6 µM],?
Cn1cc(CN2C[C@@H](F)[C@@H](OCc3nc4ccccc4[nH]3)C2)c2ccccc21,100µM*,i,-4%[70.6 µM],-7%[87.6 µM],14%[87.6 µM],?

# Assay outcomes deposited in PubChem by National Center for Advancing Translational Sciences (NCATS).
